Consider 38 compounds from PubChem BioAssay (NCI).

SMILES strings stand for the structures. The panel holds about 83,000 compounds, 20% with a hit somewhere; the sample as a whole holds those more often.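 Cells were grown in 96-well plates and exposed to the test compound at a single concentration for 48 hours; results are reported as percent growth, with values below 10 considered active.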 A number with no mark means an inactive call. The source made the active and inactive calls.

The test system of this assay is UACC-257 melanoma. The experiment in a line: NCI-60 one-dose screen, 48 h (100 = growth as untreated, 0 = no growth, -100 = all killed). The settings on record: 10 µM unless noted.
As for `O=C(/C=C/c1ccc(Cl)cc1)c1ccc(NC(=O)N2CCN(c3cc4c(cc3F)c(=O)c(C(=O)O)cn4C3CC3)CC2)cc1`, the growth is 105%. For `O=C(/C=C(/C=C/c1csc2ccccc12)OB(F)F)/C=C/c1csc2ccccc12`, the growth is 57.7%. On to `CN1CCN(C(=O)[C@]23CCC(C)(C)C[C@H]2C2=CC[C@@H]4[C@@]5(C)C/C(=C/c6cccnc6)C(=O)C(C)(C)[C@@H]5CC[C@@]4(C)[C@]2(C)CC3)CC1`, for which the growth is 43.7%.

With `CC1=CCC(OC(=O)C(C)(O)CCC(O)(C(=O)OC2(C)C=CC(O)(C(C)C)CC2)C(C)C)(C(C)C)CC1` (stereo not drawn), the growth was 106%. The result for `NC1=NN=C(N)C1=Cc1cc2ccccc2n2nnnc12` reads 98.3%; that for `COc1ccc(NC(N)=NCCCOc2ccc(F)cc2)cc1`, 25.4%; that for `O=C1c2ccc3c4c(ccc(c24)C(=O)N1CCCNCc1ccccc1)C(=O)N(CCCNCc1ccccc1)C3=O`, -95.2% (active).

For the compound `O=C(NCCNc1nccc(-c2c(-c3cccc(F)c3)nc3sccn23)n1)c1ccc(Cl)cc1`, the growth is 76%. The result for `C=C1C(=O)O[C@H]2[C@H]1CC/C(COC(=O)NCCc1c[nH]c3ccc(OC)cc13)=C\CC[C@@]1(C)O[C@@H]21` reads 30.6%; that for `COc1cc(CC(=O)c2ccc(O)c(OC)c2)ccc1O`, 80.1%. The figure for `CCN(CC)c1ccc(/C=N/NC(=O)CSc2nc3ccccc3c(=O)n2CCc2ccc(S(N)(=O)=O)cc2)c(O)c1` is 16.7%; for `Cc1ccc(-n2c3c(c(-c4ccccc4)c2-c2ccccc2)C2=NCCN2C=N3)cc1` it is 104%. On to `CN1CCN(C(=O)[C@]23CCC(C)(C)C[C@H]2C2=CC[C@@H]4[C@@]5(C)C/C(=C/c6ccncc6)C(=O)C(C)(C)[C@@H]5CC[C@@]4(C)[C@]2(C)CC3)CC1`, for which the growth was 57.5%. The result for `C=C(C)[C@@H]1CC[C@]2(C(=O)N3CCN(C)CC3)CC[C@]3(C)[C@H](CC[C@@H]4[C@@]5(C)C/C(=C/c6cccnc6)C(=O)C(C)(C)[C@@H]5CC[C@]43C)[C@@H]12` reads 66.6%; that for `N/C(=N\C(N)=N\c1nc2ccccc2s1)c1cccc(Cl)c1`, 113%; that for `CCOC(=O)Nc1ccc(-c2ccc3c(c2)NC(=O)/C3=C\c2ccc[nH]2)cc1`, 113%. `CCNC(=O)Oc1ccc(/C(=C(\C)c2ccccc2)c2ccc(OCCN(CC)CC)cc2)cc1`: the growth was -0.741% (active). The result for `CCOC(=O)/C(C#N)=C1/NNC(=Nc2cccnc2)S1` reads 78.3%; that for `COc1cccc(-c2nc3occn3c2-c2ccnc(NCCCNS(=O)(=O)c3ccc(C(F)(F)F)cc3)n2)c1`, 84.5%. Turning to `CC(=O)Nc1ccc(-n2cnc3cc(-c4ccc(OCCN5CCCCC5)cc4)ccc32)cc1`, the growth is 108%. With `Cn1ccnc1C(=O)/C=C/c1ccc(CC(=O)Nc2ccc(Cl)cc2)cc1`, the growth is 85.9%. The figure for `C=CCN1C(=O)/C(=C/C(=O)OC)S/C1=N\NC(=O)c1cc2ccc1/C=C\c1ccc(cc1)/C=C\2` is 91.1%. The figure for `COc1ccc(/C=C(\C#N)n2nc3cccc(F)c3n2)cc1` is 95.5%; for `N/C(=N\C(N)=N\c1nc2ccccc2s1)c1cnccn1` it is 35.5%; for `Cc1c(C(=O)NCCC(=O)NO)sc2ncnc(Nc3ccc(NC(=O)Nc4cccc(C(F)(F)F)c4)cc3)c12` it is 108%.

For the compound `O=C(Nc1ccc(-c2ccc3c(c2)NC(=O)/C3=C\c2ccc[nH]2)cc1)NC1CC1`, the growth was 117%. The result for `S=c1cc(S)c2cc(Br)ccc2[nH]1` reads 87.1%.

Take `CCCCOc1ccc(/C=N/Nc2cc(C)nc3ccc(Br)cc23)cc1`: the growth is 96.3%. The result for `N/C(=N\C(N)=N\c1nc2ccccc2s1)c1ccnc(Br)c1` reads 46.2%; that for `COc1cc(NC(C)CCCNC(=O)CCC(=O)NCCCNCCCCCCCCNCCCNC(=O)CCC(=O)NCCCC(C)Nc2cc(OC)cc3cccnc23)c2ncccc2c1` (stereo not drawn), 36.3%. As for `COc1cc2nc(-c3ccc(C(F)(F)F)cc3)cc(OCCCN3CCOCC3)c2cc1OC`, the growth is -16.2% (active). Turning to `O=C(Cn1c[n+](CC(=O)c2ccc(-c3ccccc3)cc2)c2ccccc21)Nc1cccc2cccnc12`, the growth is 10.1%. The result for `CC(Oc1ccc(C(=O)O)cc1C(F)(F)F)c1ccc(Oc2ccccc2)cn1` (stereo not drawn) reads 97.7%.

With `O=C(Nc1ccc(F)cc1)Nc1ccc(NC(=O)c2cc(Cl)nc3ccccc23)cc1`, the growth is 79.8%.

Turning to `O=C(CCN1CCCC1)Nc1ccc2c(Nc3ccc(F)cc3)c3ccccc3nc2c1`, the growth was -57.1% (active). The result for `CC(Sc1nc2ccccc2c(=O)n1CCc1ccc(S(N)(=O)=O)cc1)C(=O)Nc1ccc(Cl)cc1` (stereo not drawn) reads 90.2%. As to `O=C(N/N=C/c1cc2ccccc2n2nnnc12)Nc1ccccc1`, the growth was 111%. In the case of `CC1(C)CC(=O)C2=C(C1)N(c1ccc(F)cc1F)C(N)=C(C#N)C2c1cc(Br)ccc1F` (stereo not drawn), the growth was 101%.
